Usually AC50 stands for the concentration at which the activity in the assay is half-maximal.

The values below come from PubChem BioAssay (EPA / NIEHS).

The structures appear in SMILES notation. The source made the active and inactive calls. How the source made its calls: active means hit-call score of the fitted dose curve at least 0.9, where 1 is the maximum; inactive means score below 0.9.

This assay in a line: ATG_Sox_CIS: Attagene CIS-FACTORIAL HepG2 Assay for human SRY-box transcription factor (SOX) (AID 2282960). The conditions noted are these: HepG2 Attagene cis-factorial SOX reporter, mRNA; actives raise or lower the signal. Here is the method: ATG_CIS is a cell-based, multiplexed-readout assay that uses HepG2, a human liver cell line, with measurements taken at 24 hours after chemical dosing in a 24-well plate.ATG_Sox_CIS is one of 52 assay component(s) measured or calculated from the ATG_CIS assay. It is designed to make measurements of mRNA induction, a form of inducible reporter, as detected with fluorescence intensity signals by Reverse transcription polymerase chain reaction (RT-PCR) and Capillary electrophoresis technology.Data from the assay component ATG_Sox_CIS was analyzed into 1 assay endpoint. This assay endpoint, ATG_Sox_CIS, was analyzed with bidirectional fitting relative to DMSO as the negative control and baseline of activity. Using a type of inducible reporter, measures of mRNA for gain or loss-of-signal activity can be used to understand the reporter gene at the transcription factor-level as they relate to the gene SOX1. Furthermore, this assay endpoint can be referred to as a primary readout, because this assay has produced multiple assay endpoints where this one serves a reporter gene function. To generalize the intended target to other relatable targets, this assay endpoint is annotated to the dna binding intended target family, where the subfamily is HMG box protein.
Human liver HepG2 cells are transiently transfected with multiple reporter transcription units (MRTUs) in 6-well plates using FuGene 6 reagent (Roche; 3 ml FuGene/1 mg DNA). The MRTU constructs are regulated by a cis-regulating element (promoter). […] A major difference between the CIS and TRANS system is that in CIS activities of endogenous TFs are measured, whereas the TRANS assay evaluates changes in activities of exogenous, chimeric NR-Gal4 proteins. […] At the end of 24 hour incubation, total RNA was isolated using TriZol reagent (Invitrogen). The isolated RNA is then reverse-transcribed using oligo(dT) primer and Mo-MLV reverse transcriptase (Invitrogen) with DNAse I (Ambion) treatment for 30 min. The one-tenth of the produced cDNA was amplified by PCR using Taq DNA polymerase (Invitrogen) and two reporter sequence-specific primers. The PCR products were fluorescently labeled by primer extension with 6-arboxyfluorescein (6-FAM) 5'-labeled reporter sequence-specific primer (2 min at 95 C, 20 s at 68 C and 10 min at 72 C) and these products were digested with 5U of HpaI (New England Biolabs) for 2h at 37 C. The fragments were purified using Qiaquick PCR columns (Qiagen), analyzed on an ABI 3130xL genetic analyzer (Applied Biosystems) with peak positions identified by using a set of X-rhodamine (ROX)-labeled MapMarker1000 molecular weight standards (BioVentures). The raw capillary electrophoresis data was processed using Attagraph software (Attagene).
Take `CCO[Si](OCC)(OCC)c1ccccc1`: the molecule was called inactive.

Regarding `C[Si](C)(C)O[Si](C)(C)O[Si](C)(C)C`, the result was inactive. With `CC/C=C\CCO`, the molecule was classed as inactive. On the same count and under the same terms, the entry for `COc1c2occc2cc2ccc(=O)oc12` is “inactive”; for `CCCCCCCCCCCCCC` it is “inactive”.

Turning to `Cc1ccccc1S(N)(=O)=O`, the result was inactive.

Consider `CC/C=C\CC/C=C/C(OCC)OCC`, for which the AC50 is 147 µM (active). As to `Nc1ccc(S(=O)(=O)Nc2cnc3ccccc3n2)cc1`, the outcome was inactive. For the molecule `c1cc(N(CC2CO2)CC2CO2)ccc1Cc1ccc(N(CC2CO2)CC2CO2)cc1` (stereo not given), the molecule was classed as inactive.

As for `COC(=O)CCSCCC(=O)OC`, the result was inactive. With `CN(C)c1ccc(C(c2ccccc2)c2ccc(N(C)C)cc2)cc1`, the molecule was classed as inactive. On the same count and under the same terms, the entry for `CNC(=C[N+](=O)[O-])NCCSCc1csc(CN(C)C)n1` is “inactive”; for `CCCCCCC(O)CCCCCCCCCCC(=O)OC` (stereo not given) it is “inactive”; for `O=C(OCc1ccccc1)c1ccccc1` it is “inactive”. In the case of `NC(=O)c1ccc(N)cc1`, the call was inactive. Turning to `O=S(=O)(O)c1cccc2ccccc12`, the result was inactive. As to `CCOC(=O)c1ccccc1`, the molecule was called inactive. Regarding `CC[N+](CC)(CC(=O)Nc1c(C)cccc1C)Cc1ccccc1` (tested in a mixture with another compound), the molecule was classed as inactive. Take `C/C=C(\C)C(=O)OCC/C=C\CC`: the call was inactive.

In the case of `O=C(O)/C=C\C(=O)O`, the result was inactive. As for `CNC[C@H](O)[C@@H](O)[C@H](O)[C@H](O)CO`, the molecule was classed as inactive.

`CCCCCCCC#N`: the call was inactive. As to `CCCC[N+]1(C)CCCC1`, the result was inactive. With `C[C@H]1C[C@H]2[C@@H]3CCC4=CC(=O)C=C[C@]4(C)[C@@]3(F)[C@@H](O)C[C@]2(C)[C@@]1(O)C(=O)CO`, the outcome was inactive. On the same count and under the same terms, the entry for `Cc1cc2nc3c(=O)[nH]c(=O)nc-3n(C[C@H](O)[C@H](O)[C@H](O)CO)c2cc1C` is “inactive”; for `CCC(C)(CCC(C)C)C(=O)O` (stereo not given) it is “inactive”; for `CC(O)(P(=O)(O)O)P(=O)(O)O` it is “inactive”. On to `Cc1cc(-n2nc3ccc(Cl)cc3n2)c(O)c(C(C)(C)C)c1`, for which the outcome was inactive.

As to `Oc1cccc2ccccc12`, the result was inactive. In the case of `CCCCCC1CCCC(=O)O1` (stereo not given), the outcome was inactive. On to `CN(C)N=Nc1ccccc1`, for which the molecule was called inactive. Same read-out and setting: the entry for `CN(C)CCC(c1ccc(Cl)cc1)c1ccccn1` (stereo not given) is “inactive”; for `CN(C)Cc1cc(C(C)(C)C)c(O)c(C(C)(C)C)c1` it is “inactive”. `COC(=O)/C=C\C(=O)OC`: the half-maximal activity concentration (AC50) is 100 µM (active).

With `Oc1ccc(Oc2ccccc2)cc1`, the molecule was classed as inactive. On to `C=CCOC(=O)C(=C)C`, for which the molecule was called inactive.

For the molecule `c1ccc2c(c1)Oc1ccccc1S2`, the call was inactive. Same read-out and setting: the entry for `CCO[Si](CCCN)(OCC)OCC` is “inactive”. Turning to `C1=CCC=C1`, the outcome was inactive. As to `COc1cccc(OC)c1C(=O)O`, the outcome was inactive.
